Results as given in PubChem BioAssay (NCATS).
Records with an inconclusive call do not appear. Calls of active or inactive are those of the source. Calls come from the whole dose curve; as a rule, active = well fitted curve in the direction sought with a large enough effect; inconclusive = small, poorly fitted or top-dose-only effect, or another doubt; inactive = no such curve, though single readings can be large; an effect the other way counts as inactive or inconclusive.

Each compound was assayed against Methanococcus maripaludis chaperonin (MmCpn) (UniProt Q6LX38) (assay: High-Throughput Screening for Modulators of Cytosolic Chaperonin Activity: MmCpn Primary Screen (AID 488978;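 note: 50 nM MmCpn enzyme hydrolysing 30 µM ATP at 37 °C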)). Conditions: Purified MmCpn ATPase activity, ADP HTRF detection, 10 min; series mostly up to 76.9 µM.
Summary of the method: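 MmCpn at 50 nM final was preincubated 5 min at RT with compound. ATP was then added at 30 uM final for 10 min at 37 C. ADP formed was detected by Transcreener HTRF (665/590 nm).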

Sequence of Methanococcus maripaludis chaperonin (MmCpn) (Q6LX38 1-543): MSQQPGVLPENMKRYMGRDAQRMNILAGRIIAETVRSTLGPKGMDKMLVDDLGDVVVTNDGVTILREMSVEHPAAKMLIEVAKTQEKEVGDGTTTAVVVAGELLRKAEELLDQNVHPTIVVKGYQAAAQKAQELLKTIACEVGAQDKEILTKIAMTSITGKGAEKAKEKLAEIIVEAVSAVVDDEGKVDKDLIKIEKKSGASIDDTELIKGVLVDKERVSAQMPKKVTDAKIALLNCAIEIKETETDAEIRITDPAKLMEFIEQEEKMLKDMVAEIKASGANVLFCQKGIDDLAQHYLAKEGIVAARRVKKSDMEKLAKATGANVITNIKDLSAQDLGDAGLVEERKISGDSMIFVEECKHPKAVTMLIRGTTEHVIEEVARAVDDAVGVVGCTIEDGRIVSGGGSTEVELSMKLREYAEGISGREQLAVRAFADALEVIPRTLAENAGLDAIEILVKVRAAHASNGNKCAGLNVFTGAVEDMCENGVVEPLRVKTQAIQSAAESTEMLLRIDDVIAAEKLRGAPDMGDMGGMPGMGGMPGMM

Row | Compound | outcome
1 | CCCC[N+]1(C)C2CC(OC(=O)[C@H](CO)c3ccccc3)CC1C1OC12 (some centres undefined) | inactive
2 | CC(N)Cc1c[nH]c2ccc(O)cc12 (centres undefined) | inactive
3 | COc1ccc2c(c1)[C@@]13CCCC[C@H]1[C@@H](C2)NCC3 | inactive
4 | O=c1c2ccccc2[se]n1-c1ccccc1 | inactive
5 | c1ccc2cc(CC3=NCCN3)ccc2c1 | inactive
6 | Ic1ccccc1CNC1C2CCN(CC2)C1C(c1ccccc1)c1ccccc1 (centres undefined) | inactive
7 | OCc1cnc[nH]1 | inactive
8 | CC(C)NP(=O)(NC(C)C)OP(=O)(NC(C)C)NC(C)C | inactive
9 | C=CCN(C1=NCCN1)c1c(Cl)cccc1Cl | inactive
10 | C[N+]1(C)CCc2cc3c(cc2[C@H]1[C@@H]1OC(=O)c2c1ccc1c2OCO1)OCO3 | inactive
11 | COc1ccc2c(c1)/C(=C/c1cnc[nH]1)C(=O)N2 | inactive
12 | COc1ccc(CNC(=O)/C=C/c2ccc3[nH]cc(CCN(C)C)c3c2)cc1 | inactive
13 | CO[C@H]1CC=C2CCN3CCC4=C(CC(=O)OC4)[C@]23C1 | inactive
14 | CCCCCCCCCCCCCC(=O)O[C@@H]1[C@@H](C)[C@@]2(O)[C@@H](C=C(CO)C[C@@]3(O)C(=O)C(C)=C[C@@H]23)C2C(C)(C)[C@@]21OC(C)=O (some centres undefined) | inactive
15 | Oc1ccc2c3c1O[C@H]1c4[nH]c5ccccc5c4C[C@@]4(O)C(C2)N(CC2CC2)CCC314 (some centres undefined) | inactive
16 | CN1CC[C@@]2(C)c3cc(O)ccc3N(C)C12 (some centres undefined) | inactive
17 | C[N+](C)(C)CC#CCOC(=O)Nc1cccc(Cl)c1 | inactive
18 | Oc1ccc2c3c1O[C@H]1c4oc5ccccc5c4C[C@@]4(O)C(C2)N(CC2CC2)CCC314 (some centres undefined) | inactive

Row | Compound | outcome
19 | CN1CCC(c2c[nH]c3ccc(O)cc23)CC1 | inactive
20 | COC(=O)N1CCN(C(=O)Cc2ccc(Cl)c(Cl)c2)C(CN2CCCC2)C1 (centres undefined) | inactive
21 | COc1ccc2c(c1)C13CCCCC1C(C2)N(C)CC3 (centres undefined) | inactive
22 | C[C@]12Cc3cn4c(nc3C=C1CCC1C2CC[C@@]2(C)[C@H]1CC[C@@]2(O)C#N)nc1ccccc14 (some centres undefined) | inactive
23 | CCCn1c(=O)c2[nH]c(C3CCCC3)nc2n(CCCOC(=O)c2ccc(S(=O)(=O)F)cc2)c1=O | inactive
24 | Cc1cc([C@@H]2CCCN2C)on1 | inactive
25 | N=C(N)c1ccc(CS(=O)(=O)F)cc1 | inactive
26 | C[N+]1(C)CCOC(O)(c2ccc(-c3ccc(C4(O)C[N+](C)(C)CCO4)cc3)cc2)C1 (centres undefined) | inactive
27 | C[N+]1(C)C2CCC1CC(OC(=O)c1c[nH]c3ccccc13)C2 (centres undefined) | inactive
28 | NC(N)=Nc1ccc2[nH]c3c(c2c1)C[C@@]1(O)[C@H]2Cc4ccc(O)c5c4[C@@]1(CCN2CC1CC1)[C@H]3O5 | inactive
29 | Nc1ccc(CCN2CCN(c3cccc(C(F)(F)F)c3)CC2)cc1 | inactive
30 | Cc1[nH]c2ccc(O)cc2c1CCN | inactive
31 | CC(=O)c1c(O)c(C)c(O)c(Cc2c(O)c3c(c(C(=O)/C=C/c4ccccc4)c2O)OC(C)(C)C=C3)c1O | inactive
32 | C=CCN1CC[C@]23c4c5ccc(O)c4O[C@H]2/C(=N/NC(=O)c2ccccc2)CC[C@@]3(O)[C@H]1C5 | inactive
33 | C[C@@H]1O[C@H](C[N+](C)(C)C)CS1 | inactive
34 | CC(N)Cc1c[nH]c2ccc(OCc3cccs3)cc12 (centres undefined) | inactive
35 | NC(C(=O)O)c1cc(=O)[nH]o1 (centres undefined) | inactive
36 | CN(N=O)c1cc(O)ccc1O | inactive

Each compound was assayed against Transient receptor potential cation channel subfamily V member 1 (Homo sapiens) (UniProt Q8NER1) (assay: HTS Assay for Compounds that Act as Enhancers of the Vanilloid Receptor 1 (AID 488979)). Conditions: TRPV1-expressing cells, enhancer of channel activity; series mostly up to 41.7 µM.
Summary of the method: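 Calcium influx kinetics via Fluo-8 (480/520 nm) in TRPV1-expressing cells, 2000/well cultured overnight at 35.5C. Compound-alone read 3 min (agonist phase), followed by EC20 capsaicin challenge for 2 min (enhancer phase).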

Sequence of Transient receptor potential cation channel subfamily V member 1 (Homo sapiens) (Q8NER1 whole entry, looked up): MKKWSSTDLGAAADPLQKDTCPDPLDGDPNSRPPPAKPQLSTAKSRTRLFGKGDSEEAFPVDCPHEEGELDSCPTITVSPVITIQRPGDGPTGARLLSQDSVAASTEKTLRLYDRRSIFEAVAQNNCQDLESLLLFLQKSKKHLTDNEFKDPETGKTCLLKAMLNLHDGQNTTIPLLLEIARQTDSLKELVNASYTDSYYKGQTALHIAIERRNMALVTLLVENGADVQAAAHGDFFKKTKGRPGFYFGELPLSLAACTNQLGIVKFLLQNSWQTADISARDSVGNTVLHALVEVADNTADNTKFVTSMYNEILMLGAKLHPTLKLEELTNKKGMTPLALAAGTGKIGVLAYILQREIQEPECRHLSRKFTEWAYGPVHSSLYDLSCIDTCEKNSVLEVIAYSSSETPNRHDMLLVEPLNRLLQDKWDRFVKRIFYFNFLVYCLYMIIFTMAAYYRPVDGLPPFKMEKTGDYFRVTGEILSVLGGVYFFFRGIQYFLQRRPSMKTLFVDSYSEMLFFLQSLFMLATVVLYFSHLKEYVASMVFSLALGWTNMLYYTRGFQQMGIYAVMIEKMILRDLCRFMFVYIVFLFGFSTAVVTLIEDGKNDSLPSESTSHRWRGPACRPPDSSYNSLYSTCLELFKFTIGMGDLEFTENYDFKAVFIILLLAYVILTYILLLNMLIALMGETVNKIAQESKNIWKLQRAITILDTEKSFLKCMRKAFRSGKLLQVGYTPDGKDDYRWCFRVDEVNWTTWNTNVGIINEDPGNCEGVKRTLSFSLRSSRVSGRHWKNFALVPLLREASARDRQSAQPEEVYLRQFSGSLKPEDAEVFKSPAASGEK

Row | Compound | outcome
37 | CC(N)Cc1c[nH]c2ccc(O)cc12 (centres undefined) | inactive
38 | c1ccc2cc(CC3=NCCN3)ccc2c1 | inactive
39 | OCc1cnc[nH]1 | inactive
40 | CC(C)NP(=O)(NC(C)C)OP(=O)(NC(C)C)NC(C)C | inactive
41 | N#CC(C#N)=Cc1cc(O)c(O)c(O)c1 | inactive
42 | COc1ccc2c(c1)/C(=C/c1cnc[nH]1)C(=O)N2 | inactive
43 | COc1ccc(CNC(=O)/C=C/c2ccc3[nH]cc(CCN(C)C)c3c2)cc1 | inactive
44 | CO[C@H]1CC=C2CCN3CCC4=C(CC(=O)OC4)[C@]23C1 | inactive
45 | CCCCCCCCCCCCCC(=O)O[C@@H]1[C@@H](C)[C@@]2(O)[C@@H](C=C(CO)C[C@@]3(O)C(=O)C(C)=C[C@@H]23)C2C(C)(C)[C@@]21OC(C)=O (some centres undefined) | inactive
46 | CN1CC[C@@]2(C)c3cc(O)ccc3N(C)C12 (some centres undefined) | inactive
47 | C[N+](C)(C)CC#CCOC(=O)Nc1cccc(Cl)c1 | inactive
48 | Oc1ccc2c3c1O[C@H]1c4oc5ccccc5c4C[C@@]4(O)C(C2)N(CC2CC2)CCC314 (some centres undefined) | inactive
49 | CN1CCC(c2c[nH]c3ccc(O)cc23)CC1 | inactive
50 | COC(=O)N1CCN(C(=O)Cc2ccc(Cl)c(Cl)c2)C(CN2CCCC2)C1 (centres undefined) | inactive
51 | COc1ccc2c(c1)C13CCCCC1C(C2)N(C)CC3 (centres undefined) | inactive
52 | C[C@]12Cc3cn4c(nc3C=C1CCC1C2CC[C@@]2(C)[C@H]1CC[C@@]2(O)C#N)nc1ccccc14 (some centres undefined) | inactive
53 | CCCn1c(=O)c2[nH]c(C3CCCC3)nc2n(CCCOC(=O)c2ccc(S(=O)(=O)F)cc2)c1=O | inactive
54 | CNC(=O)OCC[N+](C)(C)C | inactive
55 | C[N+]1(C)CCOC(O)(c2ccc(-c3ccc(C4(O)C[N+](C)(C)CCO4)cc3)cc2)C1 (centres undefined) | inactive
56 | C[N+]1(C)C2CCC1CC(OC(=O)c1c[nH]c3ccccc13)C2 (centres undefined) | inactive
57 | NC(N)=Nc1ccc2[nH]c3c(c2c1)C[C@@]1(O)[C@H]2Cc4ccc(O)c5c4[C@@]1(CCN2CC1CC1)[C@H]3O5 | inactive
58 | Nc1ccc(CCN2CCN(c3cccc(C(F)(F)F)c3)CC2)cc1 | inactive
59 | Cc1[nH]c2ccc(O)cc2c1CCN | inactive
60 | CC(=O)c1c(O)c(C)c(O)c(Cc2c(O)c3c(c(C(=O)/C=C/c4ccccc4)c2O)OC(C)(C)C=C3)c1O | inactive
61 | C=CCN1CC[C@]23c4c5ccc(O)c4O[C@H]2/C(=N/NC(=O)c2ccccc2)CC[C@@]3(O)[C@H]1C5 | inactive
62 | C[C@@H]1O[C@H](C[N+](C)(C)C)CS1 | inactive
63 | NC(C(=O)O)c1cc(=O)[nH]o1 (centres undefined) | inactive
64 | CN(N=O)c1cc(O)ccc1O | inactive
